# Data from the supplement of paper PMC3334620.
# Whole data set: some 33,000 sequences, median “E-score (-0.5 to 0.5)” near -0.043, cut for the highest 2% near 0.37. This excerpt belongs to a sample that is enriched for the highest values.
# Target: T1, Upc2 (UniProt Q12151)
# T1 sequence: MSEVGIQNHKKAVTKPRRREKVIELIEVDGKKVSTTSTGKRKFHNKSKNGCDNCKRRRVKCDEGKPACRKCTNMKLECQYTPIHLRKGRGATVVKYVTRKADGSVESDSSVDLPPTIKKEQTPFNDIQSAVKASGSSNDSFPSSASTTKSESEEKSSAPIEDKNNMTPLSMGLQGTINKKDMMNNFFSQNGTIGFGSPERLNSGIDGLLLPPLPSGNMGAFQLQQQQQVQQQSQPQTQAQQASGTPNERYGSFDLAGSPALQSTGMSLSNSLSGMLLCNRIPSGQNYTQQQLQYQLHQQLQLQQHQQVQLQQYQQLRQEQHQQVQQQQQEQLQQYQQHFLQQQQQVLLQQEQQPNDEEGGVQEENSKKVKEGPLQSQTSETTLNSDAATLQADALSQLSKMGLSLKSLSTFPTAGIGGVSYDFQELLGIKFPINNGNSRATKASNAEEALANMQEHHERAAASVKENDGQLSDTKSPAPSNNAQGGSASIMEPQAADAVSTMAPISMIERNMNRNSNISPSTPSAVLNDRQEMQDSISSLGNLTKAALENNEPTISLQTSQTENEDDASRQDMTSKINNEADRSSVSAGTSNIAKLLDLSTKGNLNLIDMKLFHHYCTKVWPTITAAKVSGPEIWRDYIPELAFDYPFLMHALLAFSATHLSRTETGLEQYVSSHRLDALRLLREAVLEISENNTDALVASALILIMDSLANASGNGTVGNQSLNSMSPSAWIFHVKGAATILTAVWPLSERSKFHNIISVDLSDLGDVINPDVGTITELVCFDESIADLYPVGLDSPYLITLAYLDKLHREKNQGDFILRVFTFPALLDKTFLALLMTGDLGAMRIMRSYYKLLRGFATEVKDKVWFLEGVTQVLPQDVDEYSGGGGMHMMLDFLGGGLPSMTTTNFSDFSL
# Test: PBM E-score (8-mer binding enrichment) (E-score (-0.5 to 0.5)); higher = stronger / more preferred TF binding
# Conditions: protein concentration: 200 nM; construct: GST-full length
# How it was run: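 E-scores (a modified Wilcoxon-Mann-Whitney statistic) were assigned by the Universal PBM Analysis Suite to every ungapped eight-base word pooled with its reverse complement. The input came from universal all-10-mer Agilent arrays made double-stranded by primer extension and probed with GST-tagged yeast transcription factors at about 100-200 nM. Fluorescent anti-GST detected bound protein, and masliner normalised the scans.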
row,Sequence,PBM E-score
1,CAGATACG,0.375
2,CCATGGAC,-0.201
3,GACGACGA,-0.00938
4,CGACGAGC,0.0758
5,GCTAGCTA,0.0155
6,AACGATGG,0.391
7,GCGTAAAC,0.352
8,AAACGGGT,0.344
9,GCGTAAAA,0.302
10,ATCGGTCG,0.197
11,ATTCGTTA,0.346
12,GCAGATCA,-0.161
13,CGTTTAGC,0.48
14,GTGACCAC,-0.283
15,AAATACGA,0.449
16,ATATCGTC,0.0922
17,CGTTCAGA,0.372
18,ATCGAGGG,-0.0211
19,GTACGGAA,0.377
20,ATCCGTAC,0.366
21,GGAAGTAA,-0.0533
22,AAGAGACG,0.102
23,CAGAAAGA,-0.00388
24,CGTCGATC,-0.0198
25,CCTACGAC,0.232
26,CGTATATC,0.454

row,Sequence,PBM E-score
1,AACGAGGA,0.428
2,ACTAAGAA,-0.0494
3,AATACGTC,0.0421
4,CGGTTCAC,-0.117
5,AAAAACGG,0.117
6,CCTCAGCA,-0.21
7,GAACGAGA,0.457
8,AAACGGCT,0.296
9,GCGTCGTA,0.468
10,GTGTTCAA,-0.00045
11,CATCGTGC,0.054
12,TACCTGCA,-0.0203
13,CGCAGCCC,-0.0774
14,CCGAGGTC,0.0232
15,AAACATCG,-0.033
16,CCTGAACG,0.394
17,AATGACCC,-0.157
18,AGCTATAC,0.309
19,CCGGAACA,-0.189
20,GCGTTCCC,0.0703
21,CCGCATAA,0.121
22,CCGTTCAC,0.291
23,GAGGGCGC,-0.0991
24,AGTCCTCA,-0.296
25,CATAAACG,0.462
26,ATGTACGG,0.373

row,Sequence,PBM E-score
1,ACACGAAC,0.216
2,ACCGAAGT,0.147
3,AAGTCGTA,0.416
4,TCCTCAAA,-0.24
5,GAGTCAAA,-0.229
6,ACACGAGG,0.248
7,AGTCCTGA,-0.291
8,ACCAAACA,0.208
9,GGTCCACA,-0.166
10,CCCGCAAG,-0.239
11,CACGAGGA,0.0675
12,GACTCGCA,-0.0142
13,ACCTCGTG,0.2
14,AAACGGCA,0.37
15,CAGTTGTC,-0.147
16,ATATACCA,0.0254
17,AACGAACC,0.427
18,GCACCGAA,0.0996
19,CCATACGG,0.396
20,CCGGAGAC,-0.0181
21,CGACACAG,0.122
22,AAGAGGTC,-0.186
23,AAGTACGC,0.115
24,CCTCGTTA,0.399
25,ATACGGAT,0.357
26,ATTTCGTC,0.0429

row,Sequence,PBM E-score
1,GCAATTAC,-0.0538
2,TGTAGGAA,-0.0273
3,CGGACGAG,-0.165
4,CAAACGAA,0.467
5,ACATAACG,0.116
6,AGCTGAGA,-0.232
7,ATGCACCA,-0.188
8,CTGGGGCA,-0.2
9,ATGGTATC,0.15
10,TGTCGGAA,0.0576
11,AGTCGAAG,-0.273
12,TAACTCAA,-0.0155
13,GACGACTC,-0.052
14,CCCTACTA,-0.242
15,AGTTAAGC,0.00193
16,CATGTACA,-0.00834
17,CTAGCTTC,-0.105
18,GATACGAA,0.454
19,AGTGTCAG,-0.0575
20,AAGGAATT,-0.215
21,ACCCGTAG,-0.11
22,AAAGCATG,-0.169
23,CCGAGCGA,0.193
24,CCCGTACG,0.393
